Consider 50 compounds from PubChem BioAssay AID540276 (National Center for Advancing Translational Sciences (NCATS), 2011).

Screen size: about 300,000 compounds; about 5,400 (1.8%) were called active. Another 28% or so got no clear call; they are omitted. For the sample, actives were picked, then their nearest neighbours and some compounds at random. Unmarked numbers belong to inactive results. Calls follow the shape of the full dose curve; tested in HEK293 cells.
% is scaled to controls: 0 for no effect and ±100 for the full control effect; potency is read from the fitted curve at half-maximal effect.

A short description of the assay: qHTS for inhibitors of binding or entry into cells for Marburg Virus. The note with it: Marburg virus pseudotyped entry inhibition, cell reporter; series mostly up to 37.8 µM; activity change, negative = inhibition: at the top concentration.
In the case of `C/C=C/c1ccc(OCC(=O)OCC(=O)Nc2c(C)nn(-c3ccccc3)c2C)c(OC)c1`, the “activity change, negative = inhibition” value was 1.47%. Still for that read-out and setting: the value for `Cc1ccc(S(=O)(=O)C(C#N)c2nc3ccccc3nc2N2CCCC2)cc1C` (stereo not given) was -9.41%; that for `Cc1cc(O)c(Sc2ccccc2)c(=O)o1` was -11.6% [at 46.1 µM]. Turning to `C=CCn1c(COc2cccc3cccnc23)nnc1SCC(=O)OC`, the “activity change, negative = inhibition” value was 0.388%. In the case of `COc1ccc2[nH]c(=O)c(CN(Cc3cccnc3)S(=O)(=O)c3ccccc3F)cc2c1`, the Potency was 2.82 µM (active).

In the case of `CC1=NNC(=O)C1CCC(=O)N/N=C(\C)c1ccc(Cl)cc1` (stereo not given), the “activity change, negative = inhibition” value was 21% [at 46.1 µM]. Regarding `COc1ccc(/C=C/C(=O)Nc2cccnc2)cc1OC`, the “activity change, negative = inhibition” value is -4.12% [at 46.1 µM]. `O=C(NNC(=S)Nc1ccccc1)c1cccc(S(=O)(=O)N2CCOCC2)c1`: the “activity change, negative = inhibition” value was 9.66%.

As to `Cc1ccc(Nc2cc(C)nc3c(C)ccc([N+](=O)[O-])c23)cc1`, the Potency was 11.2 µM (active).

As to `NC(=O)c1cc2ccccc2o/c1=N/NC(=O)c1cccc(F)c1`, the “activity change, negative = inhibition” value was -5.08% [at 46.1 µM].

Consider `CCOC(=O)C1CCN(S(=O)(=O)c2ccc3c(c2)N(C(C)=O)CCO3)CC1`, for which the “activity change, negative = inhibition” value was -20.1% [at 46.1 µM]. Consider `Cc1nc(/N=C(\N)NC(=O)NC2CCCCC2)nc2ccccc12`, for which the Potency is 7.94 µM (active). Consider `Cc1ccc(NC(=O)NC(C)c2c(-n3cccc3)sc(C)c2C)c(C)c1` (stereo not given), for which the Potency is 11.2 µM (active).

In the case of `O=C(c1ccc(Cl)cc1)N1N=C(c2ccccn2)CC1(O)C(F)(F)F` (stereo not given), the Potency is 7.94 µM (active). `CCC(C)C(=O)Nc1ccccc1N1CCN(c2ccc(F)cc2)CC1` (stereo not given): the Potency was 12.6 µM (active). As for `O=C(/C=C/c1ccc2c(c1)OCO2)NCc1ccc(F)cc1`, the “activity change, negative = inhibition” value was 5.87%. On the same count and under the same terms, the value for `Cc1ccc(S(=O)(=O)Nc2ccc(F)c(S(=O)(=O)N3CCOCC3)c2)cc1` was -16.5%. For `CCOC(=O)C1(Cc2ccccc2C)CCCN(C(=O)CCc2c(C)noc2C)C1` (stereo not given), the “activity change, negative = inhibition” value was -26.5% [at 46.1 µM].

With `O=C(Nc1cccc(Cl)c1N1CCOCC1)c1cccnc1`, the “activity change, negative = inhibition” value was -10.6% [at 46.1 µM].

On to `O=C(COC(=O)COc1ccccc1F)Nc1cccc(S(=O)(=O)N2CCCCC2)c1`, for which the “activity change, negative = inhibition” value was -2.27%. As for `Cc1nn(Cc2ccccc2)c(C)c1NS(=O)(=O)c1ccccc1`, the “activity change, negative = inhibition” value was -5.29%.

For `CC(C)(C)CC(C)(C)NCC(O)COCCOc1ccc(Br)cc1` (stereo not given), the Potency was 4.61 µM (active). On to `CCNC(=O)N1c2ccccc2Sc2ccccc21`, for which the “activity change, negative = inhibition” value is 7.38%. Still for that read-out and setting: with `CCC1CCCCN1C(=S)Nc1ccc(S(=O)(=O)Nc2ncccn2)cc1` (stereo not given) the figure was -1.62%; with `Cc1ccc(C(=O)OCC(=O)N2CCCCCC2)cc1S(=O)(=O)N1CCOCC1`, 4.19%. Turning to `O=C(c1ccco1)N1CCN(C(=S)Nc2cc(F)cc(F)c2)CC1`, the “activity change, negative = inhibition” value is -3.01% [at 46.1 µM]. `COc1ccc(C(=O)Nc2ccccc2C(=O)N/N=C/c2ccc(O)c(OC)c2)cc1`: the Potency is 0.398 µM (active). As to `O=C(O)C1C2C=CC(O2)C1C(=O)Nc1ccccn1` (stereo not given), the “activity change, negative = inhibition” value was 7.56% [at 46.1 µM]. Still for that read-out and setting: with `Cc1oc2ccc(O)c(CN3CCOCC3)c2c1C(=O)Nc1cccc(Cl)c1C` the figure was -0.854% [at 46.1 µM]. The same measure, in the same setting: with `Cc1ccc(NC(=O)CSCC(=O)Nc2sccc2C#N)cc1` the figure was 3.12%; with `O=C(Nc1cccc(S(=O)(=O)N2CCOCC2)c1)C12CC3CC(CC(C3)C1)C2`, 2.1%. As to `CN(C)C(=O)CCc1ccc2c3c([nH]c2c1)[C@]1(CCC2CCCC2)[C@@H](C(=O)N2CCOCC2)C[C@H](CC(=O)NCc2ccco2)C(=O)N1CC3`, the Potency result was “inactive”. On the same count and under the same terms, with `CSCCC(NC(=O)c1ccccc1)C(=O)N1CCN(Cc2ccc(Cl)cc2)CC1` (stereo not given) the figure was 11.2 µM (active). As for `COCCNc1nc(N)c([N+](=O)[O-])c(N2CCCCCC2)n1`, the “activity change, negative = inhibition” value is 4.6% [at 46.1 µM]. Same read-out and setting: the value for `COc1ccc2[nH]c3nc(SCC(=O)NC4CC4)nnc3c2c1` was 10.1% [at 46.1 µM]; that for `COc1ccc(CCNC(=S)N2CCN(S(=O)(=O)c3ccc(Cl)cc3)CC2)cc1` was -1.3%. Still for that read-out and setting: the value for `Cc1cccc(C)c1Nc1nnc(SCC(=O)Nc2sccc2C#N)s1` was -34.2%. Regarding `COc1cccc2cc(C(=O)NCc3ccc(C)cc3)c(=N)oc12`, the “activity change, negative = inhibition” value was -22.8% [at 46.1 µM]. Same read-out and setting: with `C/C(=N/OC(=O)c1ccc(Br)cc1)c1ccc(C)cc1` the figure was -8.65%; with `Cc1cccc(NS(=O)(=O)c2ccc([N+](=O)[O-])cc2)n1`, 4.08%.

For the compound `C/C(CC(=O)Nc1ccc(C)cc1C)=N\NC(=O)C(C)C`, the “activity change, negative = inhibition” value was 24.7% [at 46.1 µM].

As for `O=C(COC(=O)c1ccc(F)cc1)Nc1nc2ccc([N+](=O)[O-])cc2s1`, the “activity change, negative = inhibition” value was 0.764%. On the same count and under the same terms, the value for `Cc1nnc(SCC(=O)N2CCc3ccccc3C2)s1` was 18.1%. With `C[C@]12CC[C@H](O)CC1=CCC1C2CC[C@@]2(C)C1CC[C@@H]2NC(=O)CCC(=O)O` (stereo not given in full), the “activity change, negative = inhibition” value is 3.4%. Still for that read-out and setting: with `COc1ccc(NS(=O)(=O)c2ccc(C)c(C(=O)NCC(c3cccs3)N3CCOCC3)c2)cc1` (stereo not given) the figure was 17.2%.

`O=C1NC(c2ccccc2)Cc2ccncc21` (stereo not given): the “activity change, negative = inhibition” value is 18%. Regarding `Cc1ccc(NC(=O)CCN2CCc3ccccc3C2)cc1`, the “activity change, negative = inhibition” value was -4.11%. Regarding `C(=N/Nc1cc(N2CCOCC2)nc(N2CCOCC2)n1)/c1ccccc1`, the Potency is 2.51 µM (active). For `CCC(=C/c1sc2ccc3ccccc3c2[n+]1C)/C=C1\Sc2ccc3ccccc3c2N1C`, the Potency was 3.55 µM (active). Regarding `CC(=O)c1cccc(-c2ccc(CN3C(CC(C)C)C(=O)N(Cc4cn(CC5CCCCC5)nn4)CCS3(=O)=O)cc2)c1` (stereo not given), the “activity change, negative = inhibition” value is 0.481%.
